Results on 40 compounds are retold here after PubChem BioAssay (Tox21).

Results filed as inconclusive are left out. Calls of active or inactive are those of the source. The call rests on the fitted dose curve; in most records, active means well fitted cell-killing curve with a large enough effect in the repeat runs; inconclusive means weak or mixed curves, or effect the other way; inactive means no such curve, though single readings can be large or run the other way. Where a SMILES comes first, the peptide text is derived from it.
On the % scale 0 is the no-effect control and ±100 the full control effect.

The assay is described as follows: qHTS assay to identify small molecule agonists of the vitamin D receptor (VDR) signaling pathway - cell viability counter screen (AID 743224). Further: nearly all actives have a fitted effect of over 50% in size. As to conditions: VDR-bla HEK293T viability, CellTiter-Glo luminescence, 16 h; series mostly up to 62.6 µM; activity change, negative = cytotoxicity: at the top concentration. An excerpt:
U.S. Tox21 Program National Center for Advancing Translational Sciences [NCATS] NIH Chemical Genomics Center [NCGC] U.S. Environmental Protection Agency [EPA] National Institutes of Environmental Health Sciences [NIEHS] National Toxicology Program [NTP] U.S. Food and Drug Administration [FDA] Tox21 Assay Overview: The vitamin D receptor (VDR), a member of nuclear hormone receptor superfamily, plays a critical role in calcium homeostasis and bone metabolism. It is also involved in cell differentiation and growth, and thrombogenicity. […] The cytotoxicity of the Tox21 compound library against the VDR-bla cell line was tested in parallel by measuring the cell viability using CellTiter-Glo assay (Promega, Madison, WI) in the same wells.
Tox21 Assay Protocol Summary: VDR-bla cells were dispensed at 2,000 cells/6 uL/well into black wall/clear-bottom 1536-well plates using a Multidrop Combi (Thermo Fisher Scientific, Waltham, MA) dispenser. After the assay plates were incubated at a 37C and 5% CO2 for 4 h, 23 nL of compounds dissolved in DMSO, positive controls or DMSO only was transferred to the assay plate by a Pintool station (Kalypsys, San Diego, CA). The plates were incubated at 37C and 5% CO2 for 16 h. After 1 uL of LiveBLAzerTM B/G FRET substrate was added using a Bioraptr Flying Reagent Dispenser (FRD) workstation (Beckman Coulter, Indianapolis, IN, USA), the plates were incubated at room temperature for 2 h, and fluorescence intensity was measured by an Envision plate reader (PerkinElmer, Shelton, CT). For cell viability readout that measures cytotoxicity, 3 ul/well of CellTiter-Glo reagent was added into the assay plates using a FRD. After 30 min incubation at room temperature, the luminescence intensity in the plates was measured using a ViewLux (PerkinElmer) plate reader.
In general terms: qHTS replaces the single test concentration by a dilution series.
Turning to `O=C(O)[C@H](O)c1ccccc1`, the “activity change, negative = cytotoxicity” value is -0.337% (inactive).
For the compound `CCO[Si](CC)(OCC)OCC`, the “activity change, negative = cytotoxicity” value was -0.172% (inactive).
For `O=Cc1ccccc1Cl`, the “activity change, negative = cytotoxicity” value is 1.83% (inactive).
Regarding `O=NN(CCCl)C(=O)NC1CCCCC1`, the “activity change, negative = cytotoxicity” value was -5.56% (inactive).
For `CCOc1cccc(N)c1`, the “activity change, negative = cytotoxicity” value was 3.4% (inactive).
On to `CCCC(CC)c1ccccc1` (stereo not given), for which the “activity change, negative = cytotoxicity” value was -3.82% (inactive).
As to `CC(=O)O[C@H]1C[C@@H]2CC[C@@]1(C)C2(C)C`, the “activity change, negative = cytotoxicity” value is -22.1% (inactive).
In the case of `CCCCCCCCCCOC(C)=O`, the “activity change, negative = cytotoxicity” value was 0.0921% (inactive).
Take `Cn1c(=O)c2[nH]c(Br)nc2n(C)c1=O`: the “activity change, negative = cytotoxicity” value is -9.2% (inactive).
To `CC1OCCC1=O` (stereo not given) belongs -2.03% (inactive); to `O=C=NCC1CCCC(CN=C=O)C1` (stereo not given), 2% (inactive).
Regarding `C=CCCCC`, the “activity change, negative = cytotoxicity” value was 4.02% [at 81.1 µM] (inactive).
For the compound `O=C(O)CONC(=O)c1ccccc1`, the “activity change, negative = cytotoxicity” value is 0.697% (inactive).
To `Cc1ccnc(N)c1` belongs 10.4% (inactive); to `Cc1ccc(N)cc1S(=O)(=O)O`, 15.8% (inactive).
In the case of `NCc1ccc(S(N)(=O)=O)cc1`, the “activity change, negative = cytotoxicity” value is 1.6% (inactive).
On to `COc1cc(/C=C/C(N)=O)cc(OC)c1OC`, for which the “activity change, negative = cytotoxicity” value is 40.3% (inactive).
As for `C=CCCCCCCCC`, the “activity change, negative = cytotoxicity” value is 1.7% [at 81.1 µM] (inactive).
In the case of `Cc1ccc(C)c([N+](=O)[O-])c1`, the “activity change, negative = cytotoxicity” value was -2.05% (inactive).
In the case of `CC(=O)c1cc(C)oc1C`, the “activity change, negative = cytotoxicity” value was 5.32% [at 81.1 µM] (inactive).
To `CC1=NN(c2ccc(S(=O)(=O)O)cc2)C(=O)C1` belongs 5.06% (inactive); to `Cc1cc(C)c(C(=O)O)c(C)c1`, -6.21% (inactive); to `CCOCCOCC`, 26.1% [at 81.1 µM] (inactive).
The value for `O=C1CCCCO1` was 8.34% (inactive); that for `c1ccc(-c2nn[nH]n2)cc1` was 9.2% (inactive); that for `CN(C)CCN(C)CCO` was 7.85% (inactive).
Regarding `C=C(C)c1cccc(C(C)(C)N=C=O)c1`, the “activity change, negative = cytotoxicity” value is 4.07% (inactive).
Regarding `CC(C)NC(=O)c1ccc(C=O)cc1`, the “activity change, negative = cytotoxicity” value was 14.4% (inactive).
The value for `CC(C)(C)NC[C@H](O)COc1cccc2c1CCCC2=O` was 2.54% (inactive).
`CCCC(=O)OC/C=C(\C)CCC=C(C)C`: the “activity change, negative = cytotoxicity” value is -14.6% (inactive).
Turning to `O=C1c2ccccc2C(=O)c2cc(Cl)ccc21`, the activity change, negative = cytotoxicity is -4.49% [at 5.95 µM] (inactive).
To `CCCCOC(=O)C(C)O` (stereo not given) belongs 0.949% (inactive).
Consider `CO[Si](CCCn1c(=O)n(CCC[Si](OC)(OC)OC)c(=O)n(CCC[Si](OC)(OC)OC)c1=O)(OC)OC`, for which the “activity change, negative = cytotoxicity” value is -5.13% (inactive).
Take `CC(=O)N[C@@H](CO)C(=O)N[C@@H](CC(=O)O)C(=O)N[C@@H](CCCCN)C(=O)N1CCC[C@H]1C(=O)O` (Ac-SDKP-OH): the “activity change, negative = cytotoxicity” value is 3.13% (inactive).
Consider `CCC/C=C(\C=O)CC`, for which the “activity change, negative = cytotoxicity” value was -2.76% (inactive).
To `O=[N+]([O-])c1c(Cl)cc(Cl)cc1Cl` belongs -0.46% (inactive); to `[O]=[Mo](=[O])=[O]`, -23.3% [at 29.1 µM] (inactive); to `CN1CCOC(c2ccccc2)c2ccccc2C1` (stereo not given), -5.46% (inactive).
On to `CSc1cnccn1`, for which the “activity change, negative = cytotoxicity” value was -0.64% (inactive).
To `CCC(=O)Oc1ccc2c(c1)CC[C@@H]1[C@@H]2CC[C@@]2(C)[C@H]1C[C@@H](OC(=O)CC)[C@@H]2OC(=O)CC` belongs -1.18% (inactive).
